{"source": "PubChem BioAssay (NCI)", "note": "The panel holds about 83,000 compounds, 20% with a hit somewhere; the sample as a whole holds those more often.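 Single-concentration screen, 48 h exposure, 96-well plates. Endpoint: percent growth. Below 10 = active.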 A number with no mark means an inactive call. Activity calls are given as the source filed them.", "data": [{"tested_on": "A549/ATCC NSCLC", "test": "NCI-60 one-dose screen, 48 h (100 = growth as untreated, 0 = no growth, -100 = all killed)", "conditions": "10 µM", "values": [{"smiles": "CC(C)[N+]1(C)C2CC[C@@H]1CC(OC(=O)C(CO)c1ccccc1)C2", "note": "(stereo not given in full)", "growth": "92.3%"}, {"smiles": "Cc1c2c[n+](C(C)C)ccc2c(C)c2c1[nH]c1ccccc12", "growth": "20.4%"}, {"smiles": "Cc1ccc(-n2c(C)nn3c(=O)c4c5c(sc4nc23)CN(C)CC5)cc1", "growth": "73.7%"}, {"smiles": "CCCCCCCCCCCCCCCCCC[n+]1ccc2c(C)c3c(c(C)c2c1)c1cc(O)ccc1n3CC", "growth": "13.9%"}, {"smiles": "Cc1c2cnccc2c(C)c2c1c1cc(O)ccc1n2C(C)C", "growth": "7.74% (active)"}, {"smiles": "COc1ccc(C(=O)CSc2nc(-c3cc(OC)ccc3OC)cc(-c3ccc(OC)cc3)c2C#N)cc1", "growth": "78.6%"}, {"smiles": "CCn1c2ccc(O)cc2c2c(C)c3c[n+](C)ccc3c(C)c21", "growth": "37.5%"}, {"smiles": "Cc1ccccc1N1C(=O)c2cc(S(N)(=O)=O)c(Cl)cc2NC1C", "note": "(stereo not given)", "growth": "100%"}, {"smiles": "N#Cc1c(-c2ccc(Cl)cc2)cc(-c2cc(O)ccc2O)nc1N", "growth": "40%"}, {"smiles": "CN1CCc2c(sc3nc4n(-c5ccc(Cl)cc5)c(=O)[nH]n4c(=O)c23)C1", "growth": "74.7%"}, {"smiles": "Cn1c2ccccc2c2c3[nH][nH]c(=O)c3c3c4ccccc4[nH]c3c21", "growth": "56.9%"}, {"smiles": "O=C1c2c(c3c4ccccc4n(CCCCCCN4CCOCC4)c3c3[nH]c4ccccc4c23)C(=O)N1O", "growth": "81.1%"}, {"smiles": "Nc1ccccc1NC(=O)c1ccc(CCCC(=O)Nc2ccc(C3CC3N)cc2)cc1", "note": "(stereo not given)", "growth": "34.8%"}, {"smiles": "Nc1nc(-c2cccnc2)nc2c1sc(=S)n2-c1ccccc1", "growth": "76.2%"}, {"smiles": "Nc1cc(-c2ccncc2)c[nH]c1=O", "growth": "106%"}, {"smiles": "COc1cc2c3c(n([C@H]4CCOC4)c(=O)c2cc1OC)-c1cc2c(cc1C3=O)OCO2", "growth": "32.5%"}, {"smiles": "C=C/C(C)=C/C[C@]1(C)[C@H](C)[C@@H](OC(=O)CCC)[C@H](O)[C@@]23C(=C[C@H](OC)C[C@@H]12)[C@@H](OC(=O)CCC)O[C@H]3OC(C)=O", "growth": "12.5%"}, {"smiles": "Fc1ccc2[nH]cc(-c3nc(-c4ccsc4)cs3)c2c1", "growth": "80%"}, {"smiles": "CN1CCc2c(sc3nc4n(-c5ccc(Cl)cc5)cnn4c(=O)c23)C1", "growth": "88.2%"}, {"smiles": "O=C(CCCNC(=O)c1nc(-c2ccccc2)n(-c2ccccc2)n1)NO", "growth": "71.7%"}, {"smiles": "Nc1ccc(-c2cccs2)cc1NC(=O)c1ccc(CCCC(=O)Nc2ccc(C3CC3N)cc2)cc1", "note": "(stereo not given)", "growth": "72.1%"}, {"smiles": "CCOC(=O)c1sc2ncnc(Nc3ccc(NC(=O)Nc4ccc(Cl)cc4)cc3)c2c1C", "growth": "54.5%"}, {"smiles": "CCNc1nc(C(F)(F)F)nc2c1sc(=S)n2-c1ccccc1", "growth": "74.4%"}, {"smiles": "COc1ccc([C@H]2[C@H](C(=O)Nc3cccnc3)c3ccccc3C(=O)N2c2ccccc2)cc1", "growth": "87.8%"}, {"smiles": "O=C(CCCCNC(=O)c1nc(-c2ccccc2)n(-c2ccccc2)n1)NO", "growth": "84.2%"}, {"smiles": "COc1cc(CNC(=O)C2CSC3(C)c4ccccc4C(=O)N23)cc(OC)c1OC", "note": "(stereo not given)", "growth": "83.1%"}, {"smiles": "COc1cc2c3c(n(C4CCNCC4)c(=O)c2cc1OC)-c1cc2c(cc1C3=O)OCO2", "growth": "-53.7% (active)"}, {"smiles": "C[C@@H](O)[C@H]1C(=O)N2C(C(=O)O)=C(SC3CN[C@H](C(=O)N(C)C)C3)[C@H](C)[C@H]12", "note": "(stereo not given in full)", "growth": "96.6%"}, {"smiles": "COc1cc2c3c(n([C@@H]4CCOC4)c(=O)c2cc1OC)-c1cc2c(cc1C3=O)OCO2", "growth": "30.4%"}, {"smiles": "CCOC(=O)c1sc2ncnc(Nc3ccc4c(cnn4C(=O)Nc4ccc(C)c(Cl)c4)c3)c2c1C", "growth": "72.7%"}, {"smiles": "CN1C(C(=O)Nc2ccccn2)=C(O)c2sc(Cl)cc2S1(=O)=O", "growth": "99.9%"}, {"smiles": "CCCN1CN2C(=O)N3CN(CCC)CN4C(=S)N(C1)C2C34", "note": "(stereo not given)", "growth": "102%"}, {"smiles": "COc1ccc(-c2cc(-c3cc(OC)ccc3OC)nc(N)c2C#N)cc1", "growth": "62.6%"}, {"smiles": "c1cncc(-c2csc(-c3c[nH]c4ccccc34)n2)c1", "growth": "78.8%"}, {"smiles": "c1cnc2[nH]cc(-c3nc(-c4ccsc4)cs3)c2c1", "growth": "84.7%"}, {"smiles": "COc1ccc(-c2nn(-c3cccc(Cl)c3)cc2C=C(C#N)C#N)cc1", "growth": "19.1%"}, {"smiles": "CCOC(=O)c1sc2ncnc(Nc3ccc4c(cnn4C(=O)Nc4ccccc4)c3)c2c1C", "growth": "56.7%"}, {"smiles": "CCCCCC(=O)O[C@]1(C(C)=O)CCC2C3CCC4=CC(=O)CC[C@]4(C)C3CC[C@@]21C", "note": "(stereo not given in full)", "growth": "27.9%"}, {"smiles": "CCn1cc(CNc2ccc(C(=O)Nc3ccc4ccccc4c3)cc2)c(C)n1", "growth": "63.4%"}, {"smiles": "O=c1[nH]c(=O)n(C2C[C@H](O)[C@@H](CO)O2)cc1C(F)(F)F", "note": "(stereo not given in full)", "growth": "102%"}]}, {"tested_on": "786-0 renal", "test": "NCI-60 one-dose screen, 48 h (100 = growth as untreated, 0 = no growth, -100 = all killed)", "conditions": "10 µM", "values": [{"smiles": "CC(C)[N+]1(C)C2CC[C@@H]1CC(OC(=O)C(CO)c1ccccc1)C2", "note": "(stereo not given in full)", "growth": "103%"}, {"smiles": "Cc1c2c[n+](C(C)C)ccc2c(C)c2c1[nH]c1ccccc12", "growth": "27.7%"}, {"smiles": "Cc1ccc(-n2c(C)nn3c(=O)c4c5c(sc4nc23)CN(C)CC5)cc1", "growth": "86.3%"}, {"smiles": "CCCCCCCCCCCCCCCCCC[n+]1ccc2c(C)c3c(c(C)c2c1)c1cc(O)ccc1n3CC", "growth": "5.53% (active)"}, {"smiles": "Cc1c2cnccc2c(C)c2c1c1cc(O)ccc1n2C(C)C", "growth": "5.57% (active)"}, {"smiles": "COc1ccc(C(=O)CSc2nc(-c3cc(OC)ccc3OC)cc(-c3ccc(OC)cc3)c2C#N)cc1", "growth": "94.4%"}, {"smiles": "CCn1c2ccc(O)cc2c2c(C)c3c[n+](C)ccc3c(C)c21", "growth": "13.7%"}, {"smiles": "Cc1ccccc1N1C(=O)c2cc(S(N)(=O)=O)c(Cl)cc2NC1C", "note": "(stereo not given)", "growth": "99.6%"}, {"smiles": "N#Cc1c(-c2ccc(Cl)cc2)cc(-c2cc(O)ccc2O)nc1N", "growth": "-4.38% (active)"}, {"smiles": "CN1CCc2c(sc3nc4n(-c5ccc(Cl)cc5)c(=O)[nH]n4c(=O)c23)C1", "growth": "84.8%"}, {"smiles": "Cn1c2ccccc2c2c3[nH][nH]c(=O)c3c3c4ccccc4[nH]c3c21", "growth": "23%"}, {"smiles": "O=C1c2c(c3c4ccccc4n(CCCCCCN4CCOCC4)c3c3[nH]c4ccccc4c23)C(=O)N1O", "growth": "5.72% (active)"}, {"smiles": "Nc1ccccc1NC(=O)c1ccc(CCCC(=O)Nc2ccc(C3CC3N)cc2)cc1", "note": "(stereo not given)", "growth": "38.8%"}, {"smiles": "Nc1nc(-c2cccnc2)nc2c1sc(=S)n2-c1ccccc1", "growth": "98.7%"}, {"smiles": "Nc1cc(-c2ccncc2)c[nH]c1=O", "growth": "103%"}, {"smiles": "COc1cc2c3c(n([C@H]4CCOC4)c(=O)c2cc1OC)-c1cc2c(cc1C3=O)OCO2", "growth": "10.6%"}, {"smiles": "C=C/C(C)=C/C[C@]1(C)[C@H](C)[C@@H](OC(=O)CCC)[C@H](O)[C@@]23C(=C[C@H](OC)C[C@@H]12)[C@@H](OC(=O)CCC)O[C@H]3OC(C)=O", "growth": "-79.9% (active)"}, {"smiles": "Fc1ccc2[nH]cc(-c3nc(-c4ccsc4)cs3)c2c1", "growth": "109%"}, {"smiles": "CN1CCc2c(sc3nc4n(-c5ccc(Cl)cc5)cnn4c(=O)c23)C1", "growth": "96.4%"}, {"smiles": "O=C(CCCNC(=O)c1nc(-c2ccccc2)n(-c2ccccc2)n1)NO", "growth": "92.3%"}, {"smiles": "Nc1ccc(-c2cccs2)cc1NC(=O)c1ccc(CCCC(=O)Nc2ccc(C3CC3N)cc2)cc1", "note": "(stereo not given)", "growth": "-48% (active)"}, {"smiles": "CCOC(=O)c1sc2ncnc(Nc3ccc(NC(=O)Nc4ccc(Cl)cc4)cc3)c2c1C", "growth": "52.3%"}, {"smiles": "CCNc1nc(C(F)(F)F)nc2c1sc(=S)n2-c1ccccc1", "growth": "101%"}, {"smiles": "COc1ccc([C@H]2[C@H](C(=O)Nc3cccnc3)c3ccccc3C(=O)N2c2ccccc2)cc1", "growth": "91.2%"}, {"smiles": "O=C(CCCCNC(=O)c1nc(-c2ccccc2)n(-c2ccccc2)n1)NO", "growth": "92%"}, {"smiles": "COc1cc(CNC(=O)C2CSC3(C)c4ccccc4C(=O)N23)cc(OC)c1OC", "note": "(stereo not given)", "growth": "102%"}, {"smiles": "COc1cc2c3c(n(C4CCNCC4)c(=O)c2cc1OC)-c1cc2c(cc1C3=O)OCO2", "growth": "-60% (active)"}, {"smiles": "C[C@@H](O)[C@H]1C(=O)N2C(C(=O)O)=C(SC3CN[C@H](C(=O)N(C)C)C3)[C@H](C)[C@H]12", "note": "(stereo not given in full)", "growth": "103%"}, {"smiles": "COc1cc2c3c(n([C@@H]4CCOC4)c(=O)c2cc1OC)-c1cc2c(cc1C3=O)OCO2", "growth": "7.24% (active)"}, {"smiles": "CCOC(=O)c1sc2ncnc(Nc3ccc4c(cnn4C(=O)Nc4ccc(C)c(Cl)c4)c3)c2c1C", "growth": "89.6%"}, {"smiles": "CN1C(C(=O)Nc2ccccn2)=C(O)c2sc(Cl)cc2S1(=O)=O", "growth": "104%"}, {"smiles": "CCCN1CN2C(=O)N3CN(CCC)CN4C(=S)N(C1)C2C34", "note": "(stereo not given)", "growth": "93.2%"}, {"smiles": "COc1ccc(-c2cc(-c3cc(OC)ccc3OC)nc(N)c2C#N)cc1", "growth": "66.2%"}, {"smiles": "c1cncc(-c2csc(-c3c[nH]c4ccccc34)n2)c1", "growth": "103%"}, {"smiles": "c1cnc2[nH]cc(-c3nc(-c4ccsc4)cs3)c2c1", "growth": "107%"}, {"smiles": "COc1ccc(-c2nn(-c3cccc(Cl)c3)cc2C=C(C#N)C#N)cc1", "growth": "-8.39% (active)"}, {"smiles": "CCOC(=O)c1sc2ncnc(Nc3ccc4c(cnn4C(=O)Nc4ccccc4)c3)c2c1C", "growth": "-2.26% (active)"}, {"smiles": "CCCCCC(=O)O[C@]1(C(C)=O)CCC2C3CCC4=CC(=O)CC[C@]4(C)C3CC[C@@]21C", "note": "(stereo not given in full)", "growth": "40.3%"}, {"smiles": "CCn1cc(CNc2ccc(C(=O)Nc3ccc4ccccc4c3)cc2)c(C)n1", "growth": "75.3%"}, {"smiles": "O=c1[nH]c(=O)n(C2C[C@H](O)[C@@H](CO)O2)cc1C(F)(F)F", "note": "(stereo not given in full)", "growth": "101%"}]}]}
